Laboratory results reported in PubChem BioAssay (EPA / NIEHS).
The source made the active and inactive calls. Rule for the calls: active = hit-call score of the fitted dose curve at least 0.9, where 1 is the maximum; inactive = score below 0.9.

Experiment: CCTE_Shafer_MEA_dev_burst_rate: CCTE's Neural Network Formation Assay for Burst Rate, Shafer Lab (AID 2284042)
Experimental: CCTE_Shafer_MEA_dev assay is conducted using Axion Biosystems 48 well microelectrode array (MEA) plates and Maestro recording system. Each well of the MEA plate contains a grid of 16 microelectrodes embedded in the culture surface. Electrically active cells, such as neurons, can be cultured over the electrodes, and electrical activity in these cells can be recorded extracellularly. The spontaneous firing of neurons is captured from each electrode on a microsecond timescale providing both temporally and spatially precise data. […] The CCTE_Shafer_MEA_dev assay uses primary cultures of rat cortical neurons. Recordings are made on days post-plating 5, 7, 9 and 12. As these cultures mature over time, neural networks develop functional activity and form cohesive networks in which electrical activity can be highly coordinated. CCTE_Shafer_MEA_dev_burst_rate is 1 of 19 assay components of the CCTE_Shafer_MEA_dev assay. It measures the frequency of single-electrode bursts (temporally-clustered groups of action potential firing) as the total number of bursts divided by the length of the recording in a microelectrode array (MEA) using Axion Biosystems Maestro 768 channel amplifier with the AxIS adaptive spike detector. The mean bursting rate is averaged across the active electrodes to report a well-mean value. To collapse across multiple recordings made on days post-plating 5, 7, 9 and 12, the trapezoidal area-under-the-curve of the component is calculated.Data from the assay component CCTE_Shafer_MEA_dev_burst_rate was analyzed into 1 assay endpoint. This assay endpoint, CCTE_Shafer_MEA_dev_burst_rate, was analyzed in the negative analysis fitting direction relative to DMSO as the negative control and baseline of activity. Using a type of functional reporter, gain or loss-of-signal activity can be used to understand electrical activity.
On the day prior to culture, each well was coated thoroughly with 150 uL of 0.05% polyethyleneimine (PEI, Sigma Cat P3143) in 50 mM HEPES (Sigma Cat H7523) at a pH of 8. The plate was incubated at 37C for one hour. PEI was rinsed out with 500 uL of sterile water three times. Plates were stored at 4C until the day of culture. This culture was plated at a seeding density of 1.5 x 10^5 cells/well on a 48-well MEA plate, prepared as described above. Cells were administered via a 25 uL media/laminin ([…]; Sigma Cat L2020-1MG) drop directly onto the microelectrode array, as adding the cells with the laminin results in better attachment than pre-coating with laminin. After 2 hours, an additional 475 uL of cortical media was added and the cells returned to the incubator. Exposure starts at day 0 of plating and is continued over twelve days of network development until the experiment is terminated. Cells are fed with fresh medium on DIV 5 and 9, following the recordings on those days. The entire volume of media in the well is exchanged and any vehicle or compound treatment is renewed. Complete details are found in OP-NHEERL/ISTD/SBB/TJS/2015-03-r0 (available on request, email shafer.tim@epa.gov). Measurement of the electrical activity is non-invasive, and recordings can be made from the same plate over multiple different days of the culture. In cortical neurons, this allows for the measurement of extracellular action potentials over the period during which networks form in the MEA plate.

outcome, inactive:
CCC(C)(C)C(=O)O[C@H]1C[C@@H](C)C=C2C=C[C@H](C)[C@H](CC[C@@H]3C[C@@H](O)CC(=O)O3)[C@H]21
O=P(OC(CCl)CCl)(OC(CCl)CCl)OC(CCl)CCl
CC[C@H]1OC(=O)[C@H](C)[C@@H](O[C@H]2C[C@@](C)(OC)[C@@H](O)[C@H](C)O2)[C@H](C)[C@@H](O[C@@H]2O[C@H](C)C[C@H](N(C)C)[C@H]2O)[C@](C)(O)C[C@@H](C)C(=O)[C@H](C)[C@@H](O)[C@]1(C)O
COc1ccc(-n2nc(C(F)F)cc2-c2ccc(S(C)=O)cc2)cc1 (stereo not given)
CC[C@H](C)C(=O)O[C@H]1C[C@@H](C)C=C2C=C[C@H](C)[C@H](CC[C@@H]3C[C@@H](O)CC(=O)O3)[C@H]21
O=C1CCC(N2C(=O)c3ccccc3C2=O)C(=O)N1 (stereo not given)
Cn1c(=O)c2c(ncn2C)n(C)c1=O
NC(=O)NO
CNCc1ccc(NC(=O)c2c[nH]c3c2C(=O)CCC3)cc1
Nc1nc2ncc(CNc3ccc(C(=O)N[C@@H](CCC(=O)O)C(=O)O)cc3)nc2c(=O)[nH]1
